Compound activity (PubChem BioAssay)
ELG1 DNA repair: qHTS screen for small molecules that inhibit ELG1-dependent DNA repair in human embryonic kidney (HEK293T) cells expressing luciferase-tagged ELG1; HEK293T ELG1-luciferase reporter, luminescence, 16 h; DNA damage induced by 5-fluorouridine; AID 504467, 2011; actives 2.3% (n = 330,000); Potency, µM (titrated, usually from 46.1 µM), without a hit: at the top dose activity change, negative = inhibition, actives largely listed as inhibitors; further: on the % scale 0 is the no-effect control and ±100 the full control effect; nearly all actives have a fitted effect of over 55% in size
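5-Fluorouridine DNA damage + compound/DMSO, 2,000 cells/well, 16 h, 37 °C/5% CO2. ONE-Glo, 30 min RT, luminescence. Readout = decrease in reporter signal.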
FLuc counter: qHTS profiling assay for firefly luciferase inhibitor/activator using purifed enzyme and Km concentrations of substrates (counterscreen for miR-21 project). purified FLuc, Km substrates, luminescence inhibition. actives 6.9% (n = 360,000). Potency, µM (titrated, usually from 57.5 µM), for inactives: top-dose activity change, negative = inhibition, hits mostly inhibitors. AID 588342, 2011;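 further: plate controls were vehicle for no effect and reference inhibitor for full effect; nearly all actives have a fitted effect of over 55% in size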
Target sequence (P08659 whole entry, looked up): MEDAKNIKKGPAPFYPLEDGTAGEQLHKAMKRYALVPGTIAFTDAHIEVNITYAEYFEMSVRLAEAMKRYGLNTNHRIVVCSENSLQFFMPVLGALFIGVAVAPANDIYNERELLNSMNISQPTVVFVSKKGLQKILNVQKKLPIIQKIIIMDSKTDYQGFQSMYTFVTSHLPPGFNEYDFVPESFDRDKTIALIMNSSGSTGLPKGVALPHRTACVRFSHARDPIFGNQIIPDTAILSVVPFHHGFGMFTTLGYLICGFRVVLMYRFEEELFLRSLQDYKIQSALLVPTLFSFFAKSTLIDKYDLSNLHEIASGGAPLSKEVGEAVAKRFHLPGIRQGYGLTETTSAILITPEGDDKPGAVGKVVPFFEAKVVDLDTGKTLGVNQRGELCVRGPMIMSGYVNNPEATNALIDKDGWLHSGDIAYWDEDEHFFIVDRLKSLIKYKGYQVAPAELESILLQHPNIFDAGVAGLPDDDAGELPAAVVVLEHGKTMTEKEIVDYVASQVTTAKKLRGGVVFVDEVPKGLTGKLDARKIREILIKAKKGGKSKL
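Purified P. pyralis luciferase (10nM final) with 10uM D-luciferin and 10uM ATP (Km levels) in 50mM Tris acetate pH 7.5, 10mM Mg acetate, 0.01% Tween-20, 0.05% BSA; qHTS 6-point titration, ~60 µM downward; luminescence read.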
Rab9 promoter act: qHTS Assay for Rab9 Promoter Activators; Huh7 Rab9 promoter-luciferase reporter, luminescence, 24 h; Potency, µM (series often up to 9.22 µM), without a hit: top-dose activation, negative = inhibition, most hits filed as activators; actives 2.8% (n = 320,000); further: % of control where 0% means no effect; nearly all actives have a fitted effect of over 60% in size
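Huh7 reporter line, Rab9 promoter upstream of luciferase. Compound exposure 24 h at 37 °C in reduced-serum medium with 10% FBS. Read-out: luminescence.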
NPC1 promoter act: qHTS Assay for NPC1 Promoter Activators; Huh7 NPC1 promoter luciferase reporter, 24 h; Potency, µM (top dose mostly 9.22 µM), inactives show at the top dose activation, usual class: activators; actives 2.4% (n = 320,000); AID 485313, 2010; further: % of control where 0% means no effect; nearly all actives have a fitted effect of over 60% in size
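Stably transfected Huh7 (NPC1 promoter→luciferase), 1500 cells/well in Opti-MEM + 10% FBS, 2 h settle, then compound 24 h at 37 °C. Luminescence after 10 min with Amplite reagent.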
SMN2 splice enh: qHTS Assay for Enhancers of SMN2 Splice Variant Expression; Potency, µM (top dose mostly 46.1 µM), for the others: at the top dose activity change, positive = activation, hits mostly activators; AID 1458, 2008; actives 2.8% (n = 210,000); HEK293 SMN2-luciferase splicing reporter, luminescence, 30-36 h; further: % of control where 0% means no effect; nearly all actives have a fitted effect of over 55% in size
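HEK293 cells carry an SMN2 minigene-luciferase reporter in which exon 7 inclusion puts luciferase in frame. Cells were seeded at 2000 cells/well, attached for 10-12 hours, then exposed to compounds for 30-36 hours at 37C before ONE-Glo luminescence.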
ELG1 genotoxic: qHTS screen for small molecules that induce genotoxicity in human embryonic kidney (HEK293T) cells expressing luciferase-tagged ELG1 | HEK293T ELG1-luciferase reporter, luminescence, 16 h | AID 504466, 2011 | actives 1.3% (n = 330,000) | Potency, µM (doses to about 46 µM), for inactives: top-dose activity change, positive = activation, most hits filed as activators; further: % of control where 0% means no effect; nearly all actives have a fitted effect of over 60% in size
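Reporter readout depends on ELG1 protein level, which increases with genetic stress. After 16 hr compound exposure at 37 °C, luciferase activity was quantified using ONE-Glo.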
* hit, by the source's call; ? = inconclusive; . = no result given. Only some compounds are listed: those with a hit (about 9.2% of all), similar ones and a draw of the others. The call rests on the fitted dose curve; in most records, active means well fitted curve in the direction sought with a large enough effect; inconclusive means small, poorly fitted or top-dose-only effect, or another doubt; inactive means no such curve, though single readings can be large; an effect the other way counts as inactive or inconclusive. Potency means the concentration at half of the fitted maximal effect.

SMILES | ELG1 DNA repair | FLuc counter | Rab9 promoter act | NPC1 promoter act | SMN2 splice enh | ELG1 genotoxic
O=C(CC1C[C@H](C(=O)N2CCOCC2)[C@@]2(CCC3CCCC3)c3[nH]c4ccccc4c3CCN2C1=O)NCC12CC3CC(CC(C3)C1)C2 (stereo partly drawn) | -17% | . | . | . | . | -12%
O=c1oc2cc(O)ccc2cc1-c1nnc(Nc2ccccc2F)s1 | . | 2.4µM* | . | . | 4µM* | .
C/C(=N\NC(=S)Nc1c(C)cccc1C)c1ccc(OC(F)F)cc1 | ? | 1% | -1% | -1% | -20% | -4%
CCC(C)n1c(=O)c2sccc2n2c(CCCC(=O)Nc3ccc(F)cc3)nnc12 (stereo not drawn) | . | -5% | . | . | . | .
Cc1ccc(/C=N/Nc2cn[nH]c(=O)n2)o1 | 15% | -16% | 12% | -2% | 13% | 3%
COc1ccc(S(=O)(=O)N2CCOCC2)cc1NC(=O)C1COc2ccccc2O1 (stereo not drawn) | 10µM* | 1% | 0% | -4% | . | -8%
COc1cc(/C=N/NC(=O)c2cc(-c3c(C)nn(-c4ccccc4)c3C)n[nH]2)ccc1O | ? | ? | 20% | 6% | . | -9%
COc1cccc(CNc2ncnc3ccc(-c4c(C)noc4C)cc23)c1 | 24% | 3% | -2% | -5% | . | ?
O=c1c2ccccc2nc(-c2ccc(F)cc2)n1NCc1ccccc1O | -24% | 4% | 5% | -4% | -45% | -8%
Oc1ccc(Br)cc1-c1nc2cnccn2c1NC1CCCC1 | 23µM* | 5% | -2% | 0% | ? | -8%
COc1ccc(/C=N/NC(=O)c2cc(C(C)(C)C)[nH]n2)cc1COc1ccc(F)cc1F | 16µM* | -14% | -5% | -4% | -15% | -16%
CCOC(=O)c1ccc(NC(=O)c2cccc(C)c2[N+](=O)[O-])cc1 | 8% | ? | 1% | 10% | . | 3%
COc1ccc(/C=C/c2ccc3cccc(O)c3n2)c(OC)c1OC | ? | 4.8µM* | 2.5µM* | 3.2µM* | . | 23µM*
CCCc1cc(C(=O)Nc2cccnc2)no1 | ? | 15µM* | 8% | 1% | 19% | ?
COc1ccc(NC(=O)Nc2cccc3ccccc23)cc1S(N)(=O)=O | -5% | -5% | 0% | -2% | . | 0%
CCCc1nnc(SCC(=O)NC2CCCC2)n1CCOC | -5% | -2% | -4% | -1% | . | 0%
COc1ccc(C2CC(C(F)(F)F)n3nc(C(=O)NCc4cn(C)nc4C)c(Cl)c3N2)cc1 (stereo not drawn) | 23µM* | 0% | -8% | -4% | -23% | -11%
Cc1cc[n+](CC(=O)c2cc3ccccc3oc2=O)cc1 | ? | 24µM* | 25% | 1% | -2% | 15%
CC(C)(C)NC(=O)c1ccc2c(c1)N(CC(=O)N1CCCCC1)C(=O)C(C)(C)O2 | -2% | -3% | -5% | -1% | . | 0%
CC(NS(=O)(=O)c1ccc(OCC(=O)N2CCOCC2)cc1)c1ccccc1 (stereo not drawn) | 1% | 3% | -4% | 0% | -12% | 0%
Cn1cc(/C=C2/SC(=O)N(c3ccccc3)C2=O)c2ccccc21 | ? | 6µM* | 6.3µM* | ? | 13% | 3%
Cc1nc2cc(NC(=O)C3COc4ccccc4O3)ccc2s1 (stereo not drawn) | ? | 12µM* | ? | ? | . | ?
Cc1ccc(C2=Nc3ccccc3N(C(=O)c3ccccc3)C(C)C2)cc1 (stereo not drawn) | -13% | 4% | -3% | -4% | -20% | -1%
COc1cc2c(cc1OC)-c1cc(Nc3ccc(N(C)C)cc3)nc(=O)n1CC2 | ? | 12µM* | -5% | -3% | . | ?
Cc1nc2ccc(Oc3ccccc3)cc2s1 | ? | 17µM* | 12% | 15% | . | 5%
SMILES | ELG1 DNA repair | FLuc counter | Rab9 promoter act | NPC1 promoter act | SMN2 splice enh | ELG1 genotoxic
COC(=O)[C@H](Cc1ccccc1)NC(=O)O[C@@H]1C(=O)c2ccc(OC)cc2O[C@H]1c1ccc2c(c1)OCO2 | . | . | . | . | -8% | .
O=S(=O)(NCc1nnc2ccccn12)c1ccc(F)cc1 | -3% | 5% | 2% | -4% | . | -3%
O=C1CCCC/C1=C/Nc1ccc2c(c1)OCO2 | ? | 11µM* | 3.5µM* | 2.8µM* | ? | ?
CC(C)(C)OC(=O)NCCC(=O)N/N=C/c1ccc2ncccc2c1 | 11% | ? | 18% | -2% | . | 0%
O=c1ncn(-c2ccc(F)cc2)c2ncccc12 | 15% | 0% | -3% | 1% | 4% | 4%
Nc1nc2ccccc2n1C(=O)c1cccs1 | ? | 2.7µM* | 0.79µM* | ? | 11µM* | ?
COc1ccc(/C=N/Nc2ncnc3sc(C)c(C)c23)cc1 | 11% | 19µM* | -4% | 2% | 6% | 5%
Cc1ccccc1OCC(=O)NCC(c1ccc(Cl)cc1)N1CCCCC1 (stereo not drawn) | . | -7% | . | . | . | .
Cc1ccc(NC(=O)CNC(=O)Cc2cccc3ccccc23)nc1 | 23% | -5% | 0% | 1% | . | -4%
C=CCOc1ccc(/C=C2\SC(=Nc3cccnc3)NC2=O)cc1 | ? | 7.6µM* | 1% | -3% | . | 9%
COc1ccc(/C=N/NC(=O)c2cccc(Br)c2)cc1CN1CCOCC1 | 0% | -13% | -1% | -3% | . | 2%
COc1ccccc1C1=NC(c2ccc(F)cc2)N=C1C (stereo not drawn) | -6% | ? | ? | 20% | 23% | 14%
CN(Cc1ccccc1)C(=O)CCSc1nc(-c2ccc3c(c2)OCO3)cc(C(F)(F)F)n1 | 16µM* | 3% | -6% | -1% | -36% | -9%
Cc1nnc(SCC(=O)NNC(=O)c2ccccc2)n1N | 21% | 3% | 6% | -7% | . | -2%
CCCCCN(C(=O)CCC(=O)OCCOc1ccccc1Cl)c1c(N)n(CCCC)c(=O)[nH]c1=O | 4% | 4% | 0% | -3% | . | 0%
Cc1cc(C(=O)COc2cccnc2[N+](=O)[O-])c(C)n1-c1ccccc1 | ? | 2.7µM* | -3% | 3% | -43% | 7%
